Measurements as given in PubChem BioAssay AID588342 (National Center for Advancing Translational Sciences (NCATS), 2011).
The whole screen tested about 360,000 compounds, of which about 25,000 (6.9%) were called active. A call without a number means that no potency is given here. Another 9% or so got no clear call; they are omitted. Calls come from the whole dose curve; as a rule, active = well fitted inhibition curve with a large enough effect; inconclusive = small, poorly fitted or top-dose-only effect; inactive = flat fitted curve, though single readings scatter. Only a selection was taken, and actives are over-represented in it overall.

The molecules below were run against Luciferin 4-monooxygenase (Photinus pyralis) (UniProt P08659) (assay: qHTS profiling assay for firefly luciferase inhibitor/activator using purifed enzyme and Km concentrations of substrates (counterscreen for miR-21 project)). Conditions: purified FLuc, luminescence inhibition; series mostly up to 57.5 µM.
Sequence of Luciferin 4-monooxygenase (Photinus pyralis) (P08659 whole entry, looked up): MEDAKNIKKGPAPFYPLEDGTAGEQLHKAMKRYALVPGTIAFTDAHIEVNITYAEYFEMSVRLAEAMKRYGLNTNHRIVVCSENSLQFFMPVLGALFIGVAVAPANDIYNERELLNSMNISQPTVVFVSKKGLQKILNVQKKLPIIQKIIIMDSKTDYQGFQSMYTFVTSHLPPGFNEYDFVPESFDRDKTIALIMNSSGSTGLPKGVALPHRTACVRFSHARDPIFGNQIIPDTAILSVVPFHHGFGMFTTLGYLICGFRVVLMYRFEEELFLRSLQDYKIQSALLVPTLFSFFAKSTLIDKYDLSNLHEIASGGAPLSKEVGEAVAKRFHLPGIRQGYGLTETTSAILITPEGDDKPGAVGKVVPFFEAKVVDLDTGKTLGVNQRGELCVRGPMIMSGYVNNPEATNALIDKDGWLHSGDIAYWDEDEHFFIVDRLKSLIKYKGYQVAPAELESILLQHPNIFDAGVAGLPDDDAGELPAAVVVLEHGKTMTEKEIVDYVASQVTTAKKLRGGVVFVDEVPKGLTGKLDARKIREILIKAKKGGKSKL
Method in brief: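 Purified P. pyralis luciferase (10nM final) with 10uM D-luciferin and 10uM ATP (Km levels) in 50mM Tris acetate pH 7.5, 10mM Mg acetate, 0.01% Tween-20, 0.05% BSA; qHTS 6-point titration, ~60 µM downward; luminescence read.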
Note: nearly all actives have a fitted effect of over 55% in size.
Potency is the fitted concentration of half-maximal effect.

Structure (SMILES)	Potency
CC(C)N1CCC(NC(=O)Nc2ccccc2)CC1	inactive
COc1ccc(S(=O)(=O)N(CC(=O)N/N=C/c2ccc(C(=O)O)cc2)Cc2ccccc2)cc1OC	inactive
Cc1ccc(S(=O)(=O)CC(=O)Nc2sc(C)c(C)c2C(N)=O)cc1	inactive
Cc1c(C(=O)OC(C)C)sc(NC(=O)c2cccnc2)c1C#N	6.75 µM (active)
CN(C(=O)CSc1nc(C2CC2)nc2ccccc12)c1nc(-c2ccccc2)cs1	inactive
O=C(O[C@@H]1[C@H](Cc2ccccc2)NS(=O)(=O)[C@H]2C[C@@H]3C=C[C@]12O3)c1ccccc1Br	inactive
S=C(NCc1ccco1)Nc1ccc2c(c1)OCCO2	15.1 µM (active)
O=C(CCCCn1c(=O)c2ccccc2n(CC(=O)Nc2cccc(C(F)(F)F)c2)c1=O)NCc1ccc2c(c1)OCO2	inactive
CC(C)CN(Cc1c(O)ccc2c(=O)c(-c3ccccc3)coc12)CC(C)C	inactive
CC(C)Sc1ncnc2c1cnn2-c1ccccc1	1.51 µM (active)
Cc1cc(NC(=O)c2ccc(F)cc2)ccc1NC(=O)c1ccco1	16.9 µM (active)
Cc1c(NC(=O)c2cc(-c3ccc(Br)cc3)on2)c(=O)n(-c2ccccc2)n1C	inactive
O=c1ccc2c(-c3ccccc3S(=O)(=O)O)c3ccc(O)c(O)c3oc-2c1O	13.5 µM (active)
Cc1ccc2cccc(NC(=O)C(C)Oc3ccc(C)c(C)c3)c2n1 (stereo not drawn)	inactive
CCn1nnnc1SCC(=O)c1ccc(C)cc1C	6.75 µM (active)
CN(Cc1ccccc1)c1ccc(-c2nc(-c3ccccc3)no2)cc1[N+](=O)[O-]	inactive
c1ccc2c(NC3C4CC5CC(C4)CC3C5)nc(N3CCOCC3)nc2c1 (stereo not drawn)	inactive
Cc1cccc(N2CCN(C(=O)CCn3c(=O)c4cccn4c4cccnc43)CC2C)c1 (stereo not drawn)	inactive
COCCNC(=O)CSc1c(C)cnc2c1c(=O)n(C)c(=O)n2C	inactive
Cc1ccc(S(=O)(=O)N2CCCCC2)cc1C(=O)N1CCN(CCO)CC1	inactive
CC(=O)N1CCc2cc(Br)cc(S(=O)(=O)CCC(=O)NCCc3ccc(Cl)cc3)c21	inactive
CN(CC(=O)Nc1ccccc1F)S(=O)(=O)c1ccc2c(c1)c(=O)n(C)c(=O)n2C	inactive
CCn1cc(C(=O)N(C)Cc2ccccc2)c(=O)c2cc(S(=O)(=O)N3CCCCCC3)ccc21	inactive
Clc1ccc(-c2cc(-c3ccccn3)on2)c(Cl)c1	0.0757 µM (active)
COc1ccc(CN(C)Cc2nc3cc(OC)c(OC)cc3c(=O)[nH]2)c(OC)c1	inactive

Structure (SMILES)	Potency
Cc1cc(OCC(=O)Nc2ncn[nH]2)c(C)c(C)c1Br	inactive
O=S(=O)(Nc1ccc2nc(N3CCOCC3)sc2c1)c1ccccc1	21.3 µM (active)
CCSc1nsc(NC(=O)Nc2cccc(C(C)=O)c2)n1	19 µM (active)
CC(C)NC(=O)c1nn(-c2ccccc2F)nc1CO	inactive
N#CC(C(=O)c1ccc(S(=O)(=O)N2CCCCCC2)cc1)c1nc2ccccc2[nH]1 (stereo not drawn)	inactive
CC(C)CCNC(=O)CC1C(=O)N(Cc2ccccc2)C(C)c2nc3ccccc3n21 (stereo not drawn)	inactive
Cn1c(=O)c2c(nc(SCC(=O)Nc3ccc(F)cc3)n2Cc2ccc(Cl)cc2)n(C)c1=O	inactive
Cc1ccccc1Cn1nc(C)c(NC(=O)c2cc(-c3ccc(F)cc3)on2)c1C	inactive
CNc1nc(Nc2ccc(C)c(Cl)c2)nc(N)c1[N+](=O)[O-]	4.78 µM (active)
COc1ccc(C(=O)NCC(=O)N/N=C/c2cccnc2)cc1	inactive
Cc1csc(NC(=O)CSc2nnc(-c3cccnc3)o2)n1	inactive
CCOc1cccc(NC(=O)CC#N)c1	inactive
O=c1n(Cc2cccc(C(F)(F)F)c2)c2ccccc2c2nc(-c3ccccc3)nn12	inactive
CCN(C(=O)Cn1c(=O)nc(-c2ccccc2)c2cc(Cl)ccc21)c1cccc(C)c1	inactive
CCCN1CCc2nc(N3CCN(C)CC3)ncc2C1	inactive
COc1ccc(CNC(=O)COCc2cc(-c3cccs3)on2)cc1OC	inactive
CC(=O)Nc1ccc(NC(=O)CSc2nnnn2C2CCCCC2)cc1	inactive
COc1ccccc1NC(=O)c1cc(Cl)nc2ccccc12	inactive
CCN(CC)CCCNC(=O)c1cn(C)c2ccc(S(=O)(=O)N(C)C3CCCCC3)cc2c1=O	inactive
CSC1=N/C(=C\C=C\c2cccs2)C(=O)S1	16.9 µM (active)
COc1ccc(-c2cc(NCc3ccc(F)cc3)n3cnnc3n2)cc1	inactive
CC(=O)Cn1ncc(N2CCOCC2)c(Br)c1=O	inactive
c1ccc(-n2ncc3c2ncn2c(C4CCCCC4)nnc32)cc1	inactive
O=C(COC(=O)c1ccc(O)cc1O)NNC(=O)c1cccs1	inactive
CCOC(=O)C1CCCN(CCSc2ccc(C)cc2)C1 (stereo not drawn)	inactive

Structure (SMILES)	Potency
CC(=O)Nc1cccc(C(=O)OCC(=O)NCc2cc(C)c(O)c(C)c2)c1	15.1 µM (active)
O=c1[nH]c(N2CCOCC2)nc2ccccc12	inactive
CCOc1ccc(C2CC(=O)c3c([nH]c(C(=O)OCc4ccccc4)c3C)C2)cc1 (stereo not drawn)	inactive
N#Cc1ccc(-c2nc3cc(C#N)c(C#N)cc3nc2-c2ccccc2)cc1C#N	inactive
CC(=O)Nc1cccc(/C(C)=N/NC(=O)c2c(-c3ccccc3Cl)noc2C)c1	inactive
CCc1nn(CCCC(=O)NCc2ccccc2OC)c(=O)c2cc3occc3n12	inactive
O=C(N/N=C/c1ccc(OCC2COCCO2)cc1)c1ccc(Br)cc1 (stereo not drawn)	inactive
CC(C)C(NS(=O)(=O)c1cccs1)C(=O)Nc1nc(C(C)(C)C)cs1 (stereo not drawn)	inactive
COc1ccc(NC(=O)C(c2ccccc2)N2Cc3ccccc3C2=O)cc1 (stereo not drawn)	inactive
O=C(CCNC(=O)c1ccc([N+](=O)[O-])cc1)NC1CCCCC1	inactive
O=C(C1COc2ccccc2O1)N(Cc1cccnc1)c1nc2c(F)cc(F)cc2s1 (stereo not drawn)	inactive
CCCn1nc(C(=O)N2CCCc3ccccc32)c2ccccc2c1=O	inactive
Cc1ccsc1C(=O)OCC(=O)Nc1cccc(F)c1	inactive
COc1ccc(C(=O)CC(=O)c2ccc(C)cc2)c(O)c1	21.3 µM (active)
Cc1ccc(OCC(=O)Nc2ccc3oc(=O)ccc3c2)cc1C	inactive
CC(C)Cc1cc(C(=O)Nc2cc(Br)ccc2O)no1	12 µM (active)
COc1ccccc1CNS(=O)(=O)c1cc(C(=O)NCc2ccccn2)c(Cl)cc1Cl	inactive
CC(=O)Nc1cccc(C(=O)OCC(=O)c2ccc3c(c2)OCO3)c1	0.135 µM (active)
Cc1ccc(NC(=O)CCCNC(=O)c2ccc(Cl)cc2)cc1S(=O)(=O)N1CCCCC1	inactive
C=CCn1c(SCC(N)=O)nnc1-c1cc2c(s1)CCC(CC)C2 (stereo not drawn)	7.57 µM (active)
CCn1c(=O)c(=O)[nH]c2c(=O)oc3ccc(S(=O)(=O)Nc4ccc(OC)cc4)cc3c21	inactive
Cc1ccc(Cl)cc1NC(=O)CSc1nc2ccccc2nc1Cc1ccccc1	inactive
COc1ccc2cc(CCl)c(Cl)nc2c1	inactive
